# Test results reported in PubChem BioAssay.
# Several values for one entry are separate records, joined by “and”; a condition that tells them apart may be missing. Equal entries are not always repeated. Activity calls are given as the source filed them.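 The calls were made as follows, unless noted: active = z-score of at least 1.8 in each of two replicates, scored against plate mean and spread of sample wells; inactive = the rest.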
# Tests used:
# [1] = liver-stage malaria parasite growth inhibition, primary screen, cell-based, HepG2, luciferase luminescence, HepG2 viability (AID 624349; in the data active = parasite load remaining mostly below about 12%, no sharp cut-off; inactive = mostly above about 10%;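 also: 100% = mean of DMSO negative control wells on the same plate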); conditions: P. berghei liver stage in HepG2, luciferase luminescence, concentration not given here; parasite load remaining: stronger effect = lower value; viability: measured here: HepG2 viability without parasites
# [2] = stimulators of nuclear beta-catenin in C2C12, primary screen, imaging, WNT3A-conditioned medium, mouse C2C12, NPC library (AID 1117326; in the data active = nuclear beta-catenin stimulation mostly above about 4.2%, no sharp cut-off; inactive = mostly below about 10%); conditions: stronger effect = higher value
# [3] = stimulators of insulin release from INS-1E, primary screen, cell-based, 5 mM glucose, NPC library (AID 1117329;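 active = compound raises insulin release from rat beta cells at 5 mM glucose, no numeric limit stated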); conditions: rat INS-1E insulin secretion, at 10 µM, stronger effect = higher value
# [4] = growth inhibition of GSK3B-pretreated HCT116 cells – cell-based, CellTiter-Glo, 0.2 to 20 µM (AID 1117336;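 active = compounds lowering colon cancer cell viability after pretreatment blocking the GSK3B kinase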); conditions: HCT116 viability after GSK3B inhibitor, at 20 µM, stronger effect = higher value
# [5] = inhibition of endothelial tube formation, primary screen, imaging, VEGF stimulated, CD31 staining, tube area, NPC library (AID 1117340;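 active = compound that reduces growth-factor-driven endothelial tube area in a mixed cell culture, no cutoff stated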); conditions: VEGF-stimulated ADSC/ECFC co-culture, at 10 µM, stronger effect = higher value
# [6] = glucagon-like peptide 1 release enhancers, primary assay, NCI-H716 cell line, NPC library (AID 1117341;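 active = compound raises GLP1 secretion from the human gut endocrine cells, with no numeric limit stated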); conditions: NCI-H716 cells, at 10 µM, stronger effect = higher value
# [7] = HCT116 colon cancer cell growth inhibition, primary screen, CellTiter-Glo luminescence, NPC library (AID 1117342;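 active = compounds that lower survival of HCT116 colon cancer cells in the luminescence readout, no numeric limit stated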); conditions: at 20 µM (top of the series)
# [8] = CellTiter-Glo luminescent readout of SW480 viability loss, NPC library primary (AID 1117343;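 active = compounds that lower viability of the colon cancer cells in the luminescence readout, with no numeric limit stated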); conditions: CellTiter-Glo luminescence; at 20 µM (top of the series)
# [9] = decreased DLD-1 cellular survival, CellTiter-Glo luminescent readout, NPC compound collection, primary HTS (AID 1117346;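 active = compounds that lower survival of DLD-1 colon cancer cells in the luminescence readout, no cutoff given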); conditions: DLD-1 viability, CellTiter-Glo luminescence; at 20 µM (top of the series)
# [10] = differential killing of epithelial or mesenchymal cells, primary screen, imaging, PC-3E GFP, TEM4-18 mCherry, co-culture (AID 1345086;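 active = compounds killing one labelled cell type while sparing the other, by normalised counts and ratio limits, not self-fluorescent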;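 as to all read-outs here: cells exposed to compound for 72 h before imaging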;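 as to red/green cell ratio (normalised): normalised mesenchymal count divided by normalised epithelial count so high means epithelial killing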); conditions: imaging cell counts, at 1 µM; for red/green cell ratio (normalised): actives lie on both sides
# [11] = test system: Aerobactin synthetase IucA (Klebsiella pneumoniae hvKP1); test: Biochemical IucA enzyme inhibition primary screen of the Spectrum library (AID 1346200; call rule not given here;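 also: 100% = wells without compound and 0% = wells lacking enzyme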); conditions: malachite green pyrophosphate, A620, at 8 µM, stronger effect = lower value
# [12] = test system: Aerobactin synthetase IucA (Klebsiella pneumoniae, hypervirulent); test: IucA enzyme inhibition, biochemical, LOPAC library, absorbance readout (AID 1346212; call rule not given here;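 also: 100% = no compound wells and 0% = no enzyme wells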); conditions: IucA enzyme assay, absorbance (OD) readout; stronger effect = lower value;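 tested at 8 µM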
# [13] = target: NAD(+) hydrolase SARM1 (Homo sapiens) (UniProt Q6SZW1); test: SARM1 TIR NADase inhibitors, cell lysate, NAD-Glo luminescence (AID 1508614;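 active = compound whose remaining NAD level is above about 45 nM, limit read from the data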;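 also: higher remaining NAD means stronger inhibition of SARM1 NADase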); conditions: SAM-TIR HEK293T lysate NADase, at 1 µM, stronger effect = higher value
# NAD(+) hydrolase SARM1 (Homo sapiens), sequence (Q6SZW1 whole entry, looked up, the tested form may be a part): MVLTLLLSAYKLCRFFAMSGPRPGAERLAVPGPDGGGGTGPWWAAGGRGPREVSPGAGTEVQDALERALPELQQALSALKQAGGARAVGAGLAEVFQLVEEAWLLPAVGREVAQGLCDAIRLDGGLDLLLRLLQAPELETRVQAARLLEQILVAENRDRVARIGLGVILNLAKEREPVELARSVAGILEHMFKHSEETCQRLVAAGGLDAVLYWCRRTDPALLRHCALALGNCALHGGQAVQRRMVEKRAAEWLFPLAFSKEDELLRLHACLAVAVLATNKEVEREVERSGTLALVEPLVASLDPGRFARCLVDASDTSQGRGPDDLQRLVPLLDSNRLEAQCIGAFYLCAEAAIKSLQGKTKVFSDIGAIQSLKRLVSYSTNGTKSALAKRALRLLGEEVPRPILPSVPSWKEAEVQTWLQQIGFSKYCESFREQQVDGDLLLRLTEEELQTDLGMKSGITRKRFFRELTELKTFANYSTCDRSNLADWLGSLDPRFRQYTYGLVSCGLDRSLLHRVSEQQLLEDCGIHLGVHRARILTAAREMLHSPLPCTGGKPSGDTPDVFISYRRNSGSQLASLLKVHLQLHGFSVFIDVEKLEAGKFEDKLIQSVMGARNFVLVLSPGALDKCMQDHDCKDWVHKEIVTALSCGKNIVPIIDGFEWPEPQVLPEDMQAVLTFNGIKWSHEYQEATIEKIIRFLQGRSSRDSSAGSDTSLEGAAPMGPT
# [14] = target: Mitogen-activated protein kinase 7 (Homo sapiens) (UniProt Q13164); test: ERK5 transactivation activators in reporter cells, primary screen, cell-based, HTS (AID 1508626;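 active = luciferase signal above three times the same-plate solvent-only control wells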;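 also: luciferase driven by Gal4-ERK5 fusion binding five Gal4 sites before minimal TATA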); conditions: HeLa Gal4-ERK5 transactivation, 18 h, at 5 µM, stronger effect = higher value
# Mitogen-activated protein kinase 7 (Homo sapiens), sequence (Q13164 whole entry, looked up, the tested form may be a part): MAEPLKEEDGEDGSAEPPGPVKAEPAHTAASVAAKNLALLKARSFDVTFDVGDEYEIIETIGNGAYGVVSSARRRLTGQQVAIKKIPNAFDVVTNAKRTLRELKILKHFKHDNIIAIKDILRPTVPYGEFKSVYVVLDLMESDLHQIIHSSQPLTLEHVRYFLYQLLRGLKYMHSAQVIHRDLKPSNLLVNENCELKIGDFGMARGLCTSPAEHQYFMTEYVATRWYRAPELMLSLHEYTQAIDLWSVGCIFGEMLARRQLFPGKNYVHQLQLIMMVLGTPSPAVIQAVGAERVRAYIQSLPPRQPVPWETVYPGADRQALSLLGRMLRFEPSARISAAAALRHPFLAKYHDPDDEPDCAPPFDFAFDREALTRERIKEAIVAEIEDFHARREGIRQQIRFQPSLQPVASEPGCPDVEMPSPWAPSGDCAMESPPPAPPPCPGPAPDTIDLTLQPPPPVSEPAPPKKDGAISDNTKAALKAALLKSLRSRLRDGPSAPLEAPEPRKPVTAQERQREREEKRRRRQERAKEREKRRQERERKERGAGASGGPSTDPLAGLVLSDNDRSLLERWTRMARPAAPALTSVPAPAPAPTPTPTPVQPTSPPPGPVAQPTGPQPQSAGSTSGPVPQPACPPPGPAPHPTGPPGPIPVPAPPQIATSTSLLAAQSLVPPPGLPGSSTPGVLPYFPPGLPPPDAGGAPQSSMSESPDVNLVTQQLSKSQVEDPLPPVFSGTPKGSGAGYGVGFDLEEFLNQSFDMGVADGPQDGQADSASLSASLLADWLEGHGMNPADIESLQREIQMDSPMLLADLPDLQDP
# [15] = viability rescue of complex I mutant cybrids, primary screen, cell-based, galactose medium, ATP luminescence (AID 1645843); conditions: complex I mutant cybrid cells, 72 h, stronger effect = higher value;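 also: positive z means more ATP and so rescue of galactose-driven cybrid death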
# [16] = sensitizers of A549 cells to miR-34 induction, primary screen, imaging, A549 dox-inducible miR-34, nuclei and caspase counts (AID 1347080;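 active = compounds whose cell count with miR-34 switched on is under 0.7 times the count with it off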); conditions: A549 miR-34 inducible, Hoechst nuclei count, 48 h
# [17] = survival rescue of mitochondrial mutant cells in low glucose, primary screen, MELAS cybrids, Rieske KO mouse fibroblasts, CellTiter-Glo (AID 1508586;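 active = mean z-score across replicates of 1.96 or higher in either the MELAS or the Rieske mutant cell line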;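 also: z relative to plate mean and SD of compound and empty wells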)
# [18] = hESC survival regulators, cell-based (AID 493140; call rule not given here;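 also: cells exposed to compounds for four days before counting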); conditions: human embryonic stem cell survival screen; stronger effect = higher value
# [19] = measured here: epithelial PC-3E GFP cell survival
# [20] = measured here: mesenchymal TEM4-18 mCherry cell survival
# [21] = measured here: relative caspase fold change +Dox/-Dox
# [22] = measured here: total cells with miR-34 induction, stronger effect = lower value
# [23] = measured here: total cells without miR-34 induction
# [24] = MELAS cybrid survival, CellTiter-Glo 48 h, stronger effect = higher value
# [25] = Rieske KO mouse fibroblast survival, CellTiter-Glo 72 h
smiles,measurement,setting,value
Nc1ccncc1,parasite load remaining,[1],151% (inactive) and 61% (inactive)
same,viability,[1],71.5% and 95.5%
same,nuclear beta-catenin stimulation,[2]; at 10 µM,-0.9% (inactive)
same,nuclear beta-catenin stimulation,"[2]; stimulation, at 2 µM",0.7%
same,insulin secretion stimulation,[3],0% (inactive)
same,viability decrease,[4],-0.55% (inactive)
same,tube area decrease,[5],-8.7% (inactive)
same,GLP1 secretion stimulation,[6],2.4% (inactive)
same,inhibition of viability,[7],1.7% (inactive)
same,viability decrease (inhibition),[8],11.9% (active)
same,viability decrease (inhibition),[9],-6.35% (inactive)
same,red/green cell ratio (normalised),[10],0.8 (inactive)
same,normalised cell number,[10]; [19],1.23
same,normalised cell number,[10]; [20],0.99
same,activity remaining,[11],105% (inactive)
same,remaining activity,[12],103% (inactive)
same,remaining NAD,[13],10 nM (inactive)
same,luciferase signal,[14],32 AU (inactive)
same,z-score,[15],0.855 (inactive) and 0.215 (inactive)
NC(=O)OCCCc1ccccc1,parasite load remaining,[1],136% (inactive)
same,viability,[1],89.7%
same,nuclear beta-catenin stimulation,[2]; at 10 µM,0.8% (inactive)
same,nuclear beta-catenin stimulation,"[2]; stimulation, at 2 µM",0.3%
same,insulin secretion stimulation,[3],-2.9% (inactive)
same,viability decrease,[4],-9.45% (inactive)
same,tube area decrease,[5],18% (inactive)
same,GLP1 secretion stimulation,[6],0.9% (inactive)
same,inhibition of viability,[7],4.5% (inactive)
same,viability decrease (inhibition),[8],-4.9% (inactive)
same,viability decrease (inhibition),[9],-16.8% (inactive)
same,fold change,[16]; stronger effect = lower value,0.887 (inactive)
same,fold change,[16]; [21],1.34
same,cell count,[16]; [22],9650
same,cell count,[16]; [23],10900
same,z-score,[17]; [24],-0.606 (inactive)
same,z-score,[17]; [25],-0.33
same,z-score,[15],0.64 (inactive)
COc1cccc([C@@]2(O)CCCC[C@@H]2CN(C)C)c1,nuclear beta-catenin stimulation,[2]; at 10 µM,4.3% (inactive)
same,nuclear beta-catenin stimulation,"[2]; stimulation, at 2 µM",1.4%
same,insulin secretion stimulation,[3],9.4% (inactive)
same,viability decrease,[4],34.1% (inactive)
same,tube area decrease,[5],-7.2% (inactive)
same,GLP1 secretion stimulation,[6],4.9% (inactive)
same,inhibition of viability,[7],30.7% (inactive)
same,viability decrease (inhibition),[8],75.1% (active)
same,viability decrease (inhibition),[9],20.8% (inactive)
same,fold change,[16]; stronger effect = lower value,0.937 (inactive)
same,fold change,[16]; [21],0.969
same,cell count,[16]; [22],10100
same,cell count,[16]; [23],10700
same,z-score,[17]; [24],0.879 (inactive) and 0.255 (inactive)
same,z-score,[17]; [25],0.166 and -0.539
same,remaining NAD,[13],10 nM (inactive)
same,luciferase signal,[14],40 AU (inactive)
same,z-score,[15],0.845 (inactive)
CC1Sc2c(C(=O)O)c(=O)c3cc(F)c(N4CCNCC4)cc3n21 (stereo unspecified),nuclear beta-catenin stimulation,[2]; at 10 µM,-0.2% (inactive)
same,nuclear beta-catenin stimulation,"[2]; stimulation, at 2 µM",2.5%
same,insulin secretion stimulation,[3],1.4% (inactive)
same,viability decrease,[4],43.4% (inactive)
same,tube area decrease,[5],-8.5% (inactive)
same,GLP1 secretion stimulation,[6],2.3% (inactive)
same,inhibition of viability,[7],50.6% (active)
same,viability decrease (inhibition),[8],40.9% (inactive)
same,viability decrease (inhibition),[9],40.8% (inactive)
same,red/green cell ratio (normalised),"[10]; counts scaled to control wells, 1 = unselective",1.16 (inactive)
same,normalised cell number,[10]; [19],1
same,normalised cell number,[10]; [20],1.16
COc1cc(N)c(Cl)cc1C(=O)NC1CN2CCC1CC2 (stereo unspecified),parasite load remaining,[1],103% (inactive)
same,viability,[1],107%
same,nuclear beta-catenin stimulation,[2]; at 10 µM,-1.2% (inactive)
same,nuclear beta-catenin stimulation,"[2]; stimulation, at 2 µM",0%
same,insulin secretion stimulation,[3],3% (inactive)
same,viability decrease,[4],0.8% (inactive)
same,tube area decrease,[5],-1.2% (inactive)
same,GLP1 secretion stimulation,[6],6.7% (inactive)
same,inhibition of viability,[7],15.8% (inactive)
same,viability decrease (inhibition),[8],-5.8% (inactive)
same,viability decrease (inhibition),[9],1.7% (inactive)
same,fold change,[16]; stronger effect = lower value,0.946 (inactive)
same,fold change,"[16]; stronger effect = lower value, cell number ratio, induced over uninduced",0.971 (inactive)
same,fold change,[16]; [21],1.7 and 0.526
same,cell count,[16]; [22],9370 and 10300
same,cell count,[16]; [23],9910 and 10600
same,z-score,[15],0.86 (inactive) and -0.355 (inactive)
CCOC(=O)c1cncn1C(C)c1ccccc1 (stereo unspecified),survival,[18],6.08 (inactive)
same,parasite load remaining,[1],51% (inactive) and 69.2% (inactive)
same,viability,[1],95.5% and 111%
same,nuclear beta-catenin stimulation,[2]; at 10 µM,1.8% (inactive)
same,nuclear beta-catenin stimulation,"[2]; stimulation, at 2 µM",3.6%
same,insulin secretion stimulation,[3],-0.5% (inactive)
same,viability decrease,[4],-7.2% (inactive)
same,tube area decrease,[5],11% (inactive)
same,GLP1 secretion stimulation,[6],-1.9% (inactive)
same,inhibition of viability,[7],-15.8% (inactive)
same,viability decrease (inhibition),[8],22.4% (inactive)
same,viability decrease (inhibition),[9],-22.4% (inactive)
same,z-score,[17]; [24],-0.441 (inactive)
same,z-score,[17]; [25],0.585
same,z-score,[15],0.035 (inactive) and 0.295 (inactive)
CC[C@]1(O)CC[C@H]2[C@@H]3CCC4=CCCC[C@@H]4[C@H]3CC[C@@]21C,parasite load remaining,[1],95.1% (inactive)
same,viability,[1],75.2%
same,nuclear beta-catenin stimulation,[2]; at 10 µM,8.1% (inactive)
same,nuclear beta-catenin stimulation,"[2]; stimulation, at 2 µM",0.5%
same,insulin secretion stimulation,[3],1.8% (inactive)
same,viability decrease,[4],70.7% (active)
same,tube area decrease,[5],66.4% (active)
same,GLP1 secretion stimulation,[6],2.3% (inactive)
same,inhibition of viability,[7],64.1% (active)
same,viability decrease (inhibition),[8],97.8% (active)
same,viability decrease (inhibition),[9],73% (active)
c1ccc2c(c1)OCC(C1=NCCN1)O2 (stereo unspecified),survival,[18],1.58 (inactive)
same,parasite load remaining,[1],48.2% (inactive) and 42.6% (inactive)
same,viability,[1],92.9% and 100%
same,nuclear beta-catenin stimulation,[2]; at 10 µM,5.9% (inactive)
same,nuclear beta-catenin stimulation,"[2]; stimulation, at 2 µM",-1.4%
same,insulin secretion stimulation,[3],2.3% (inactive)
same,viability decrease,[4],14.1% (inactive)
same,tube area decrease,[5],-4.8% (inactive)
same,GLP1 secretion stimulation,[6],0.1% (inactive)
same,inhibition of viability,[7],17.5% (inactive)
same,viability decrease (inhibition),[8],33.2% (inactive)
same,viability decrease (inhibition),[9],-3.9% (inactive)
same,red/green cell ratio (normalised),[10],0.85 (inactive)
same,normalised cell number,[10]; [19],1.22
same,normalised cell number,[10]; [20],1.03
same,remaining activity,[12],109% (inactive)
same,z-score,[17]; [24],0.698 (inactive) and 0.759 (inactive)
same,z-score,[17]; [25],-0.433 and -0.198
same,remaining NAD,[13],10 nM (inactive)
same,z-score,[15],-1 (inactive) and -0.91 (inactive) and -1.57 (inactive)
CCN(CC)CCOC(=O)C(O)(c1ccccc1)c1ccccc1,parasite load remaining,[1],103% (inactive)
same,viability,[1],95.8%
same,nuclear beta-catenin stimulation,[2]; at 10 µM,-0.3% (inactive)
same,nuclear beta-catenin stimulation,"[2]; stimulation, at 2 µM",-1.2%
same,insulin secretion stimulation,[3],4% (inactive)
same,viability decrease,[4],-5.8% (inactive)
same,tube area decrease,[5],-5.7% (inactive)
same,GLP1 secretion stimulation,[6],1% (inactive)
same,inhibition of viability,[7],1.8% (inactive)
same,viability decrease (inhibition),[8],-15.1% (inactive)
same,viability decrease (inhibition),[9],2.6% (inactive)
same,fold change,[16]; stronger effect = lower value,1.01 (inactive)
same,fold change,[16]; [21],1.6
same,cell count,[16]; [22],10200
same,cell count,[16]; [23],10100
same,z-score,[15],0.79 (inactive)
C=C1C[C@@H]2[C@H](CC[C@]3(C)C(=O)CC[C@@H]23)[C@@]2(C)C=CC(=O)C=C12,parasite load remaining,[1],41% (inactive)
same,viability,[1],86.7%
same,nuclear beta-catenin stimulation,[2]; at 10 µM,2.3% (inactive)
same,nuclear beta-catenin stimulation,"[2]; stimulation, at 2 µM",-0.3%
same,insulin secretion stimulation,[3],12.9% (inactive)
same,viability decrease,[4],2.6% (inactive)
same,tube area decrease,[5],6.3% (inactive)
same,GLP1 secretion stimulation,[6],8.3% (inactive)
same,inhibition of viability,[7],-12.1% (inactive)
same,viability decrease (inhibition),[8],24.7% (inactive)
same,viability decrease (inhibition),[9],-20.4% (inactive)
same,z-score,[17]; [24],0.961 (inactive)
same,z-score,[17]; [25],0.0493
same,remaining NAD,[13],10 nM (inactive)
same,luciferase signal,[14],60 AU (inactive)
